This assay can be described thus: NCI Yeast Anticancer Drug Screen. Data for the bub3 strain (AID 167). Particulars: S. cerevisiae bub3 mutant strain, active compounds read high. On the procedure: Growth inhibition of yeast strains with defined genetic alterations is measured as a screen for potential anti-cancer activity. Selected strains with alterations in DNA damage repair or cell cycle control were exposed to compounds and growth inhibition was measured relative to vehicle treated controls. The strain used in this assay is bub3

The mark [1] stands for this setting: at 5.0 µM (retest, dose inferred, filed as 0.5).
The mark [2] stands for this setting: at 50.0 µM (retest, dose inferred, filed as 5.0).

Each structure is given as a SMILES string. Where “and” joins values, the source holds several entries; their conditions need not be identical. Equal values may be shown once. This is part of a sample that, as a whole, favours compounds with a hit. Of some 79,000 tested, about 15% had one in any assay. Values without a mark were called inactive. Calls of active or inactive are those of the source. No stated cut-off is given here; in the data, active means growth inhibition above about 70%; inactive means the rest.

On to `CC[N](CC)[Ge]([CH2]C)[CH2]C.C[CH2][Ge]([CH2]C)[CH2]C`, for which the growth inhibition is 24% under setting [1], 99% (active) under setting [2] and 90% (active) (at 50.0 µM).
The matching figures for `O=C(O)c1ccc(Nc2cnc3ccc(C(F)(F)F)cc3n2)cc1`: 5%, 12% and 4.9%.
For `CC(C)(C)c1ccc(-c2c3ccccc3cc3ccccc23)cc1`, in that order: 1%, 16% and 0.8%.
For `O=P(C(=S)NC1CC2C=CC1C2)(c1ccccc1)c1ccccc1` (configuration not stated), in that order: -3%, 92% (active) and 34.1%.
Consider `CN(CCN1C(=O)c2cccc3cccc(c23)C1=O)CCN1C(=O)c2cccc3cccc(c23)C1=O`, for which the growth inhibition was -2% under setting [1], 95% (active) under setting [2] and 96% (active) (at 50.0 µM).
For `COc1ccc2cc(C(C)=O)c3ccccc3c2c1`, in that order: -68%, 94% (active) and 2.7%.
As for `Cc1c(N)nc(C(CC(N)=O)NCC(N)C(N)=O)nc1C(=O)NC(C(=O)NC(C)C(O)C(C)C(=O)NC(C(=O)NCCc1nc(-c2nc(C(=O)NCCCNCCCCN)cs2)cs1)C(C)O)C(OC1OC(CO)C(O)C(O)C1OC1OC(CO)C(O)C(OC(N)=O)C1O)c1cnc[nH]1` (configuration not stated), the growth inhibition by setting is: under setting [1], 76% (active); under setting [2], 98% (active); (at 50.0 µM) 99% (active) and 87.9% (active).
Regarding `CCCCCCCCCCCCCCCCBr`, the growth inhibition is -2% under setting [1], -3% under setting [2] and 99.5% (active) (at 50.0 µM).
For `c1ccc(-c2conc2-c2ccccc2)cc1`, in that order: -20%, 92% (active) and 54%.
On to `CCN(CC)Cc1cc2c(cc1O)CC[C@@H]1[C@@H]2CC[C@]2(C)C(=O)CC[C@@H]12`, for which the growth inhibition was 15% under setting [1]; 67% under setting [2]; 54% and 56% (at 50.0 µM).
On to `CC1=CC(C)=Nc2ccc(Cl)cc2N1`, for which the growth inhibition by setting is: under setting [1], -2%; under setting [2], -7%; (at 50.0 µM) -2.9% and 21.6%.
As for `COc1cccc(NC(=S)N2CCCCC2)c1`, the growth inhibition by setting is: under setting [1], -60%; under setting [2], -58%; (at 50.0 µM) 14.7%.
Take `Oc1c(Cl)cc(Cl)cc1Cc1cc(Cl)cc(Cl)c1O`: the growth inhibition was 88% (active) and 74% (active) under setting [1]; 98% (active) under setting [2]; 98.4% (active) and 99.3% (active) (at 50.0 µM).
On to `O=C(c1ccccc1)C(c1ccccc1)C(O)c1ccc([N+](=O)[O-])cc1` (configuration not stated), for which the growth inhibition reads like this: under setting [1], 19% and 1%; under setting [2], 92% (active) and 99% (active); (at 50.0 µM) 95.6% (active) and 98.9% (active).

Values taken from PubChem BioAssay (NCI).
